According to PubChem BioAssay AID1159580 (chemical genetic matrix, 2015):
Several values for one entry are separate records, joined by “and”; a condition that tells them apart may be missing. Equal values may be shown once. Screen size: about 5,500 compounds; about 2,000 (36%) were called active. Inconclusive results (about 18%) are left out. Rule as the data show it: active = normalized growth mostly below about 0.91 (no sharp cut-off); inconclusive = no clear call, values can overlap the other calls; inactive = mostly above about 0.92. The list shows a part of the results.

Test: chemical genetic growth profiling, strain panel (AID 1159580);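 also: tested at 20 µM; growth read once vehicle control cultures reached saturation at 30 °C; 1 = growth at the plate median or of vehicle wells; lower values mean less growth of the strain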
Conditions: growth OD

Measured: normalized growth

CN(C)c1nc(N(C)C)nc(N(C)C)n1
inactive: S. cerevisiae deletion strains, locus YKL009W, strain mrt4, hits give low values 1 | S. cerevisiae deletion strains, locus YKL068W, hits give low values 1.01 | S. cerevisiae deletion strains, locus YKL085W, strain MDH1 (second series), hits give low values 1.01 | S. cerevisiae deletion strains, locus YKL085W, strain MDH1, hits give low values 1.01 | S. cerevisiae deletion strains, locus YKL160W, strain elf1, hits give low values 0.985 | S. cerevisiae deletion strains, locus YKL190W, strain CNB1, hits give low values 1.01 | S. cerevisiae deletion strains, locus YKR001C, strain vps1, hits give low values 1.01 | S. cerevisiae deletion strains, locus YKR026C, strain gcn3, hits give low values 0.978 | S. cerevisiae deletion strains, locus YKR091W, strain srl3, hits give low values 0.962 | S. cerevisiae deletion strains, locus YLL001W, strain dnm1, hits give low values 0.969 | S. cerevisiae deletion strains, locus YLL026W, hits give low values 0.977 | S. cerevisiae deletion strains, locus YLL041C, strain sdh2, hits give low values 0.983 | S. cerevisiae deletion strains, locus YLR027C, strain aat2, hits give low values 0.969 | S. cerevisiae deletion strains, locus YLR039C, strain RIC1, hits give low values 0.964 | S. cerevisiae deletion strains, locus YLR058C, strain SHM2, hits give low values 1.01 | S. cerevisiae deletion strains, locus YLR102C, strain apc9, hits give low values 1.01 | S. cerevisiae deletion strains, locus YLR113W, strain HOG1, hits give low values 0.948 | S. cerevisiae deletion strains, locus YLR221C, strain rsa3, hits give low values 0.945 | S. cerevisiae deletion strains, locus YLR258W, strain gsy2, hits give low values 0.987 | S. cerevisiae deletion strains, locus YLR262C, strain YPT6 (second series), hits give low values 0.932 | S. cerevisiae deletion strains, locus YLR262C, strain YPT6, hits give low values 0.986 | S. cerevisiae deletion strains, locus YLR268W, strain sec22, hits give low values 1.02 | S. cerevisiae deletion strains, locus YLR320W, strain mms22, hits give low values 0.949 | S. cerevisiae deletion strains, locus YLR330W, strain CHS5, hits give low values 1.01 | S. cerevisiae deletion strains, locus YLR342W, strain FKS1 (second series), hits give low values 1 | S. cerevisiae deletion strains, locus YLR342W, strain FKS1, hits give low values 0.968 | S. cerevisiae deletion strains, locus YLR357W, strain rsc2, hits give low values 0.978 | S. cerevisiae deletion strains, locus YLR370C, strain arc18, hits give low values 0.964 | S. cerevisiae deletion strains, locus YLR371W, strain rom2, hits give low values 1.01 | S. cerevisiae deletion strains, locus YLR384C, strain iki3, hits give low values 0.951 | S. cerevisiae deletion strains, locus YLR418C, strain cdc73, hits give low values 1.05 | S. cerevisiae deletion strains, locus YML016C, strain PPZ1, hits give low values 1.01 | S. cerevisiae deletion strains, locus YML032C, strain rad52, hits give low values 1.02 | S. cerevisiae deletion strains, locus YML120C, strain ndi1, hits give low values 0.952 | S. cerevisiae deletion strains, locus YML124C, strain tub3, hits give low values 1.02 | S. cerevisiae deletion strains, locus YMR058W, strain fet3, hits give low values 0.969 | S. cerevisiae deletion strains, locus YMR078C, strain ctf18, hits give low values 1.02 | S. cerevisiae deletion strains, locus YMR125W, strain sto1, hits give low values 0.97 | S. cerevisiae deletion strains, locus YMR129W, hits give low values 0.992 | S. cerevisiae deletion strains, locus YMR205C, strain PFK2, hits give low values 0.945 | S. cerevisiae deletion strains, locus YMR223W, strain ubp8, hits give low values 1.02 | S. cerevisiae deletion strains, locus YMR231W, strain pep5, hits give low values 0.979 | S. cerevisiae deletion strains, locus YMR263W, strain SAP30, hits give low values 1.01 | S. cerevisiae deletion strains, locus YMR307W, strain GAS1, hits give low values 1.03 and 1.01 | S. cerevisiae deletion strains, locus YNL067W, strain RPL9B, hits give low values 1 | S. cerevisiae deletion strains, locus YNL071W, strain lat1, hits give low values 0.982 | S. cerevisiae deletion strains, locus YNL128W, strain TEP1, hits give low values 1.02 | S. cerevisiae deletion strains, locus YNL153C, strain GIM3, hits give low values 0.995 | S. cerevisiae deletion strains, locus YNL175C, strain NOP13, hits give low values 0.992 | S. cerevisiae deletion strains, locus YNL183C, strain NPR1, hits give low values 0.92 | S. cerevisiae deletion strains, locus YNL197C, strain WHI3, hits give low values 0.997 | S. cerevisiae deletion strains, locus YNL209W, strain ssb2, hits give low values 0.978 | S. cerevisiae deletion strains, locus YNL224C, strain SQS1, hits give low values 0.993 | S. cerevisiae deletion strains, locus YNL233W, strain BNI4, hits give low values 1 | S. cerevisiae deletion strains, locus YNL248C, strain rpa49, hits give low values 0.959 | S. cerevisiae deletion strains, locus YNL250W, strain rad50, hits give low values 1.04 | S. cerevisiae deletion strains, locus YNL271C, strain bni1, hits give low values 1.02 | S. cerevisiae deletion strains, locus YNL298W, strain CLA4, hits give low values 1.02 | S. cerevisiae deletion strains, locus YNL307C, strain MCK1, hits give low values 1.02 | S. cerevisiae deletion strains, locus YNL322C, strain KRE1 (second series), hits give low values 0.954 | S. cerevisiae deletion strains, locus YNL322C, strain KRE1, hits give low values 0.996 | S. cerevisiae deletion strains, locus YNR049C, strain mso1, hits give low values 0.96 | S. cerevisiae deletion strains, locus YNR052C, strain pop2, hits give low values 1.02 | S. cerevisiae deletion strains, locus YOL006C, strain TOP1, hits give low values 1 | S. cerevisiae deletion strains, locus YOL012C, strain htz1 0.788 | S. cerevisiae deletion strains, locus YOL147C, strain pex11, hits give low values 1.02 | S. cerevisiae deletion strains, locus YOR001W, strain rrp6, hits give low values 0.987 | S. cerevisiae deletion strains, locus YOR061W, strain CKA2, hits give low values 1.01 | S. cerevisiae deletion strains, locus YOR069W, strain VPS5, hits give low values 1 | S. cerevisiae deletion strains, locus YOR070C, strain gyp1, hits give low values 0.984 | S. cerevisiae deletion strains, locus YOR080W, strain dia2, hits give low values 0.974 | S. cerevisiae deletion strains, locus YOR083W, strain WHI5 (second series), hits give low values 1.03 | S. cerevisiae deletion strains, locus YOR083W, strain WHI5, hits give low values 0.956 | S. cerevisiae deletion strains, locus YOR106W, strain vam3, hits give low values 0.928 | S. cerevisiae deletion strains, locus YOR136W, strain idh2, hits give low values 1.02 | S. cerevisiae deletion strains, locus YOR144C, strain elg1, hits give low values 1.01 | S. cerevisiae deletion strains, locus YOR184W, strain ser1, hits give low values 1.02 | S. cerevisiae deletion strains, locus YOR231W, strain MKK1, hits give low values 0.962 | S. cerevisiae deletion strains, locus YOR265W, strain rbl2, hits give low values 0.971 | S. cerevisiae deletion strains, locus YOR270C, strain vph1, hits give low values 0.953 | S. cerevisiae deletion strains, locus YOR290C, strain snf2, hits give low values 0.919 | S. cerevisiae deletion strains, locus YOR316C, strain cot1, hits give low values 1.02 | S. cerevisiae deletion strains, locus YPL051W, strain arl3, hits give low values 0.979 | S. cerevisiae deletion strains, locus YPL055C, strain LGE1, hits give low values 1.01 | S. cerevisiae deletion strains, locus YPL078C, strain atp4, hits give low values 0.975 | S. cerevisiae deletion strains, locus YPL106C, strain sse1, hits give low values 0.951 | S. cerevisiae deletion strains, locus YPL240C, strain hsp82, hits give low values 0.974 | S. cerevisiae deletion strains, locus YPL256C, strain CLN2, hits give low values 0.975 | S. cerevisiae deletion strains, locus YPR119W, strain clb2, hits give low values 1.01 | S. cerevisiae deletion strains, locus YPR141C, strain kar3, hits give low values 1.02 | S. cerevisiae deletion strains, locus YPR163C, strain tif3, hits give low values 1.02 | S. cerevisiae deletion strains, locus YPR167C, strain met16, hits give low values 1.01 | S. cerevisiae deletion strains, strain wtn01, hits give low values 1.02 | S. cerevisiae strains, strain wild type, hits give low values 1.01
